# Source: PubChem BioAssay
# Giardia kill – Giardia lamblia killing; Giardia lamblia trophozoite viability; activity change, % at 7.66 µM, hits read low; actives 0.15% (n = 340,000); AID 540267; in the data active means activity change below about -80%; inconclusive means between about -30% and that limit;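 further: parasites exposed to compound for two days anaerobically before the ATP read; on the % scale 0 is the no-effect control and ±100 the full control effect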
#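 Trophozoite viability was measured as ATP-dependent luminescence, read 15-30 min after reagent addition. Before that, parasites at 100 cells/well were exposed to compounds for 48 h, anaerobically, at 37 deg C.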
# HT1080 IDH1KD tx – toxicity to HT-1080 IDH1 knockdown cells (counter line). Potency, µM (doses to about 46.1 µM), without a hit: top-dose activity, negative = toxicity, actives largely listed as cytotoxic. HT-1080 IDH1 knockdown viability, ATP luminescence, 48 h. actives 2% (n = 360,000);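 further: potency means the concentration at half of the fitted maximal effect; 0% = DMSO wells and -100% = cell-free medium wells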
#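 HT-1080-IDH1KD cells (IDH1 knocked down), 750/well in RPMI with 5% FBS, treated with compound 48 h at 37 degrees C. Viability by CellTiter-Glo luminescence, normalised to DMSO and no-cell wells; concentration-response curves classed.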
# IL-1B inflam inh – inhibitors of inflammasome signaling (IL-1 beta secretion) | activity change, % at 57.5 µM | actives 4.7% (n = 360,000) | THP-1 LPS/ATP IL-1B secretion, AlphaLISA, 16 h; hits give low values; in the data active means activity change below about -50%; inconclusive means mostly about -30% to -49%; further: on the % scale 0 is the no-effect control and ±100 the full control effect
#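 THP-1 cells pretreated 1 hr with compounds (up to 57.5 uM final), then stimulated with LPS (250 ng/mL final) plus ATP (1.25 mM final); secreted IL-1B measured by AlphaLISA after 16 hr, decreased signal indicating inhibition.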
# HT1080NT lethal – kills 2HG-producing HT-1080-NT fibrosarcoma cells; HT-1080-NT fibrosarcoma viability, CellTiter-Glo ATP luminescence, 48 h; Potency, µM (titrated, usually from 46.1 µM), for the others: at the top dose activity, negative = less viability, hits mostly cytotoxic; actives 1.6% (n = 360,000); AID 686970;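 further: NT is the 2HG producing partner of a matched IDH1 knockdown line; potency means the concentration at half of the fitted maximal effect; 0% = DMSO-treated cells and -100% = media-only wells without cells; nearly all actives have a fitted effect of over 55% in size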
#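 HT-1080-NT; 750 cells/well; 5% FBS RPMI; 48 h compound, 37 degrees C; CellTiter-Glo luminescence; curve fitting and curve-class assignment.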
# HepG2 viability – counter-screen for TGF-b inhibitors: cytotoxicity in HepG2 cells; AID 588856; Potency, µM (series often up to 46.1 µM), inactives show top-dose activity change, negative = cytotoxicity, hits mostly cytotoxic; HepG2 CAGA-GFP viability, ATP luminescence, 18 h; actives 0.76% (n = 410,000); further: potency means the concentration at half of the fitted maximal effect
#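 HepG2 CAGA-GFP cells (1000/well, DMEM with 1% FBS) received compound, then TGF-beta at 500 pg/mL final, and were incubated 18 hours at 37 degrees C. Viability was read by CellTiter-Glo luminescence. Media-only wells were set as complete cell-killing and DMSO as no toxicity.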
# TGFb SMAD3 inh – inhibitors of TGF-b signaling | AID 588855 | actives 1.2% (n = 410,000) | HepG2 CAGA-GFP TGF-b/SMAD3 reporter, GFP fluorescence, 18 h; TGF-beta stimulated, 500 pg/mL final | Potency, µM (series often up to 46.1 µM), inactives show top-dose activity, negative = inhibition, hits mostly inhibitors; further: potency means the concentration at half of the fitted maximal effect; on the % scale 0 is the no-effect control and ±100 the full control effect; nearly all actives have a fitted effect of over 65% in size
#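 Smad-responsive CAGA-GFP expression was quantified in HEPG2 cells exposed to compounds and 500 pg/mL final TGF-beta for 18 h at 37 degrees C; unstimulated wells defined full inhibition.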
# Starred values were filed as active, the others as inactive; i = inactive; ? = inconclusive; / = no result shown. Compounds with a hit are over-represented: about 6.5% of the library has one in this group of screens. Unless noted, the call rests on the fitted dose curve; in most records, active means well fitted curve in the direction sought with a large enough effect; inconclusive means small, poorly fitted or top-dose-only effect, or another doubt; inactive means no such curve, though single readings can be large; an effect the other way counts as inactive or inconclusive.
SMILES,Giardia kill,HT1080 IDH1KD tx,IL-1B inflam inh,HT1080NT lethal,HepG2 viability,TGFb SMAD3 inh
Cc1cc(C)c2c(CCl)cc(=O)oc2c1,7.5,1.3µM*,/,?,-36.8%,?
O=C(c1cc([N+](=O)[O-])ccc1N1CCCCC1)N1CCc2ccccc21,8.7,2.31µM*,-3.7,?,-2.6%,-0.2%
CCOC(=O)C(=NC(C)CC)NNc1ccc(Br)cc1 (stereo not given),0.2,?,16.3,16.4µM*,-14.8%,-3.0%
Cc1cc(CNC(=O)c2ccc3nc(Cc4ccccc4F)oc3c2)nn1C,-17.9,13.2%,-14.2,13.4%,0.1%,-11.2%
CCOC(=O)c1cc(C)nc(Sc2ccc(C)cc2)c1C#N,-1.2,20.6µM*,1.1,?,20.7%,27.4%
O=C(COc1ccccc1Cl)Nc1ccc(Cl)c(-c2nc3ccccc3o2)c1,/,/,/,/,6.2%,-16.5%
COc1ccc(Cl)cc1NS(=O)(=O)c1cc(-c2cc(C)no2)ccc1C,/,/,/,/,-1.9%,-1.7%
O=C(NNC(=O)c1cc(-c2ccncc2)nc2ccccc12)Nc1ccc(F)cc1,22.8,11.5%,i,6.1%,-2.2%,-16.4%
Cc1c(C(=O)N(C)Cc2nc3ccccc3c(=O)[nH]2)oc2ccccc12,7.6,?,18.9,-22.5%,-6.8%,9.1%
CN1C(=O)C(N=Nc2ccc([N+](=O)[O-])cc2)SC1=S (stereo not given),?,?,-89.3*,?,-23.3%,?
O=C(NCCn1cc(SCc2ccc(F)cc2)c2ccccc21)c1c(F)cccc1F,-22.3,-13.4%,-60.9*,?,-6.4%,?
COc1cc(-c2cc(N)n(S(=O)(=O)c3ccccc3)n2)cc(OC)c1OC,3.0,-10.0%,-1.7,-22.8%,-6.3%,-2.0%
Clc1ccc2c(c1)C(N1CCNCC1)Cc1ccccc1S2 (stereo not given),-27.0,18.4µM*,-100.1*,?,14.1µM*,?
CC(=O)NC1=C(N(C)C2CCS(=O)(=O)C2)C(=O)c2ccccc2C1=O (stereo not given),18.0,?,?,?,-97.0%,?
COC(=O)c1c(-c2ccc(F)cc2)csc1NC(=O)C1CCCO1 (stereo not given),4.8,-9.1%,-17.9,-9.3%,-6.7%,-10.9%
CCn1c(CN2CCN(C)CC2)nc2cc(NC(=O)c3ccc([N+](=O)[O-])cc3)ccc21,/,/,/,/,0.0%,?
Cc1cccc(-n2cc(CN3CCN(Cc4nccn4C)CC3)c(-c3cccc(F)c3)n2)c1,21.3,?,?,-24.8%,-34.7%,?
Cc1nc2cc(NC(=O)c3ccc(S(=O)(=O)N(C)c4ccccc4)cc3)ccc2o1,6.6,?,-56.4*,?,-0.1%,?
O=C(/C=C/c1ccc(Cl)c([N+](=O)[O-])c1)Nc1ccc(N2CCCC2)c(Cl)c1,?,13µM*,-25.2,?,-22.6%,0.0%
Cc1ccc(NC(=O)C(=Cc2ccc(C(=O)O)cc2)C(=O)Nc2ccc(C)cc2C)c(C)c1,-9.3,11.6µM*,-100.0*,14.6µM*,10µM*,7.08µM*
CC(=O)Oc1cccc(C(=O)Nc2c[nH]c(=O)[nH]c2=O)c1,-0.3,0.0%,-6.4,2.8%,2.7%,-27.2%
N=c1c2c(ncn1Cc1ccco1)Oc1cc(O)ccc1C2c1ccccc1 (stereo not given),10.6,-12.6%,-62.2*,-16.2%,-17.6%,5.8%
CC(NC(=O)CCC(=O)NCc1ccc(F)cc1)c1ccccc1 (stereo not given),2.6,1.7%,15.9,-0.1%,12.4%,-24.4%
NS(=O)(=O)c1cccc(NC(=O)COC(=O)c2cc(Cl)ccc2[N+](=O)[O-])c1,-25.3,8.0%,-17.2,18.8%,0.1%,2.5%
OCC#Cc1ncc(C(F)(F)F)cc1Cl,-2.8,?,5.1,20.6µM*,1.5%,-8.5%
SMILES,Giardia kill,HT1080 IDH1KD tx,IL-1B inflam inh,HT1080NT lethal,HepG2 viability,TGFb SMAD3 inh
COc1ccc(C(=O)NCC(=O)O)cc1,6.9,-0.5%,-13.7,-0.7%,-7.4%,?
COc1ccc(NS(=O)(=O)c2ccc(-c3ccccn3)s2)cc1,7.6,-4.1%,25.3,-6.2%,-24.6%,-25.9%
Cc1cc(C(O)c2ncc(-c3ccc(Oc4ccccc4)cc3)[nH]2)ccc1F (stereo not given),/,10.3µM*,-52.6*,18.4µM*,-102.5%,?
COC(=O)c1cn(Cc2ccccc2C)nn1,4.3,-12.2%,2.5,0.6%,1.78µM*,-29.0%
CCOc1ccc(N2C(=O)CNC2=S)cc1,-3.6,5.8%,4.9,5.3%,3.2%,13.1%
CN(C(=O)c1ccccc1C(=O)OCC(=O)NC(=O)NC(C)(C)C)C1CCCCC1,12.7,-0.2%,0.0,1.0%,6.7%,-8.2%
CNC1=C(N(C(C)=O)c2ccc(Br)cc2)C(=O)c2ccccc2C1=O,-21.0,1.84µM*,-78.5*,1.84µM*,2.82µM*,3.55µM*
S=C1SCN(CC2CC2)CN1CC1CC1,-10.0,-9.9%,-24.3,?,-10.0%,11.2µM*
O=C(N/N=C/C(Br)=C/c1ccccc1)c1ccccc1F,-9.9,?,-65.4*,?,-12.1%,-14.3%
S=C(NCC1CCCCC1)Nc1cccnc1,-11.0,5.6%,-1.3,10.6%,-4.1%,-2.1%
O=C1Nc2ccccc2C1(O)c1ccccc1 (stereo not given),-5.1,1.8%,-5.7,-8.2%,-0.7%,0.5%
NS(=O)(=O)c1ccc(N/N=C/c2ccccc2Br)cc1,-16.4,?,-106.1*,?,0.6%,-8.6%
CC(C(=O)NCc1ccccc1)N(Cc1ccccc1Cl)C(=O)c1snc(C(N)=O)c1N (stereo not given),23.5,0.5%,-75.3*,-13.1%,-90.5%,-5.6%
CN(C)CCCN(C(=O)CCc1ccccc1)c1nc2ccc(F)cc2s1,-6.1,-3.5%,-17.8,-4.9%,-40.0%,0.0%
O=C(NC(NC(=S)Nc1ccccc1)C(Cl)(Cl)Cl)c1cccc(Cl)c1 (stereo not given),8.1,?,-94.5*,?,12.6µM*,4.47µM*
